# Source: PubChem BioAssay (NCI)
# This is part of a sample that, as a whole, favours compounds with a hit. Of some 83,000 tested, about 20% had one in any assay.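 Interpretation: 100, growth as untreated; towards 0, rising growth inhibition; 0, no net growth; 0 to -100, cell death. Compounds scoring below 10 were considered active.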 A number with no mark means an inactive call. Calls of active or inactive are those of the source.
# What was measured:
# Experiment in all cases: NCI-60 one-dose screen, 48 h (100 = growth as untreated, 0 = no growth, -100 = all killed)
# Settings in all cases: 10 µM unless noted
# [1] = system: DU-145 prostate
# [2] = system: K-562 leukemia
# [3] = system: MALME-3M melanoma
# [4] = system: MDA-MB-231 breast
# [5] = system: RXF 393 renal
# [6] = system: SF-268 CNS
# [7] = system: SF-295 CNS
# [8] = system: SF-539 CNS
# [9] = system: UACC-257 melanoma
# [10] = system: M14 melanoma
# [11] = system: HCT-15 colon
# [12] = system: HT29 colon
# [13] = system: SNB-75 CNS
# [14] = system: U251 CNS
# [15] = system: PC-3 prostate
# [16] = system: SK-MEL-5 melanoma
# [17] = system: UACC-62 melanoma
# [18] = system: LOX IMVI melanoma
# [19] = system: SK-MEL-28 melanoma
# [20] = system: SNB-19 CNS
SMILES,growth [1],growth [2],growth [3],growth [4],growth [5],growth [6],growth [7],growth [8],growth [9],growth [10],growth [11],growth [12],growth [13],growth [14],growth [15],growth [16],growth [17],growth [18],growth [19],growth [20]
Nc1nc(=S)ss1,116%,98.1%,111%,112%,101%,108%,102%,111%,90.2%,101%,91.8%,105%,89.3%,107%,90.7%,110%,95.4%,103%,113%,–
CC(C)(C)C(=O)Nc1nc2c(s1)CCc1ccn(S(=O)(=O)c3ccccc3)c1-2,99.1%,69%,99.6%,95.8%,116%,89.5%,91.7%,99.4%,95%,96.1%,92.8%,79.5%,89.6%,94.1%,–,99.9%,77.2%,84.5%,101%,116%
Cc1cc(NC(=O)c2cccc(C(F)(F)F)c2)ccc1-n1ccc2c(NC(=O)c3ccccc3)nccc21,112%,91.2%,99.7%,94.9%,118%,103%,102%,95.9%,101%,96.8%,92.3%,94.5%,91.2%,95.7%,–,101%,96.9%,101%,104%,98.4%
O=C1C(Cl)=C(Nc2ccccc2)C(=O)C(Cl)=C1Nc1ccccc1,121%,103%,119%,121%,116%,105%,114%,106%,107%,113%,109%,112%,113%,104%,109%,112%,111%,96.9%,119%,–
COc1cc(/C=C2/Oc3cc4occc4c(OC)c3C2=O)ccc1OCC(=O)Nc1ccncc1,112%,107%,110%,89.9%,118%,105%,107%,97%,104%,98.8%,112%,104%,96.5%,108%,95.5%,100%,93.5%,99.5%,117%,–
COc1ccc(-c2nnc(SCC(=O)Nc3ccc(C(=O)/C=C/c4ccccc4)cc3)o2)cc1OC,96.7%,95.4%,104%,106%,99.8%,97.6%,104%,95.7%,105%,105%,94.6%,93.4%,92.8%,98%,100%,87.1%,92.4%,85.9%,106%,–
Cc1cc2c(cc1C)N(C(=O)CCl)CCN2C(=O)CCl,-97.8% (active),5.44% (active),-57.3% (active),-45.9% (active),-47.1% (active),-33.4% (active),11.8%,-85.6% (active),-67.2% (active),-12.1% (active),-64% (active),-73% (active),-94% (active),-84.3% (active),-70.2% (active),-97.6% (active),-43.1% (active),-89.3% (active),-49.5% (active),–
CCCCCCCCCCCCCCCC(=O)NS(=O)(=O)OC[C@H]1O[C@@H](n2cnc3c(N)ncnc32)[C@H](O)[C@@H]1O,-33.6% (active),8.9% (active),-51.6% (active),-25.6% (active),-83.4% (active),-42.6% (active),-34.6% (active),-69.4% (active),-20.7% (active),-68.2% (active),-8.55% (active),-17.1% (active),-41.6% (active),-87.5% (active),–,-88.8% (active),-48.9% (active),-64.8% (active),-59.7% (active),-53.7% (active)
CC(C)Cn1cnc2c3ccccc3nc(NCn3nc(-c4cc(Cl)cc(Cl)c4Cl)oc3=S)c21,115%,59.6%,116%,82.9%,95%,110%,100%,94.7%,99.4%,79.9%,106%,98.5%,90%,99%,86.2%,85.3%,90.1%,86.7%,110%,–
O=C1/C(=C/c2cccc3cnccc23)Cc2cc(F)ccc21,104%,96.1%,97.9%,93.4%,112%,98.8%,88.4%,94.1%,113%,87.7%,87.1%,94.6%,–,95.8%,79.2%,89.9%,86.3%,93%,109%,102%
CN(C)CC/C=C1\c2ccccc2Sc2ccc(Cl)cc21,90.9%,16.4%,69.8%,69%,41.2%,68.8%,75.4%,92.3%,-54.4% (active),-57.5% (active),78.9%,30.6%,–,49.5%,65%,34.1%,47.1%,53.6%,55.9%,85.2%
O=C(COc1ccc(Cl)cc1)N1CCN(Cc2ccc3c(c2)OCO3)CC1,113%,84.8%,98.4%,87.2%,109%,95.9%,95.4%,104%,103%,111%,96.8%,112%,–,94.3%,90.3%,97.7%,81.8%,89.5%,116%,95.6%
COc1ccc(C[C@H](N)C(=O)N[C@@H]2[C@@H](CO)OC(n3cnc4c(N(C)C)ncnc43)[C@@H]2O)cc1 (stereo partly drawn),-7.63% (active),-11.4% (active),-78.1% (active),-10.1% (active),-86.6% (active),-42.5% (active),-43% (active),-42.9% (active),-64.7% (active),-85.5% (active),71.6%,-63.8% (active),–,-91.6% (active),-6.6% (active),-96.6% (active),-81.3% (active),-61.9% (active),-64.4% (active),-4.27% (active)
S=c1ssnc1-c1ccccn1,41.6%,-35.5% (active),52%,44.3%,-0.23% (active),24.9%,40.4%,14.5%,93.3%,24.5%,14.1%,33.6%,–,28.9%,32.9%,16.7%,34.5%,6.73% (active),52.2%,47.8%
CCCCOc1nc2ccc(Cl)cc2cc1/C=C/C(=O)/C=C/c1ccc(OC)cc1,93.8%,87%,100%,106%,119%,95.4%,113%,104%,89.7%,66.3%,91.5%,71.6%,–,80.5%,88.9%,93.9%,78.9%,71.5%,107%,105%
Nc1ccc(S(=O)(=O)Nc2cc(I)cc(I)c2)cc1,124%,78.5%,118%,102%,97.2%,108%,113%,111%,99.7%,110%,112%,107%,–,106%,97.2%,105%,107%,104%,105%,116%
Nc1nccc2c1ccn2-c1ccc(NC(=O)Nc2cccc(C(F)(F)F)c2)cc1,96.7%,81.5%,99.3%,72.9%,97.8%,96.3%,78.2%,86.1%,113%,91.5%,90%,96.1%,–,80.5%,70.5%,93.5%,91.1%,87.6%,101%,104%
